# Measurements published in PubChem BioAssay AID624337 (National Center for Advancing Translational Sciences (NCATS), 2012).
# Results filed as inconclusive are left out. Active and inactive are the calls of the source. Calls follow the shape of the dose curve; as a rule, active = well fitted curve in the direction sought with a large enough effect; inconclusive = small, poorly fitted or top-dose-only effect; inactive = flat fitted curve, though single readings scatter.
# Assay: Quantitative high throughput screen for delayed death inhibitors of the malarial parasite plastid: Hit Validation with Dd2 at 96hr using Flow Cytometry
# Details: P. falciparum Dd2 growth; parasitemia, lower = inhibition: at 50 µM (top of the series)
# From the text: The goal of this screen is to discover new antimalarial compounds that act by inhibiting the development of the apicoplast organelle in the malarial parasite Plasmodium falciparum. Some antibiotics, such as azithromycin and tetracycline, are known to interfere with the apicoplast translational machinery, and have a potent antimalarial effect. […] We developed a cell-based quantitative high throughput screen that leverages this "delayed death" phenotype to enrich for compounds that target the apicoplast. To detect small molecules that cause the delayed death phenotype, erythrocytes infected with firefly luciferase-expressing parasites were incubated with compounds for either one or two generations, corresponding to 48 and 96 hours, respectively. Growth inhibition was detected by a decrease in luciferase activity. Compounds that inhibited parasite growth in the second generation at least five-fold more potently than in the first generation were defined as delayed death inducing. These compounds were selected for confirmatory screening using a flow cytometry based assay. This hit validation assay used the Dd2 cell line and measured at 96 hours. NIH Molecular Libraries Probe Production Network [MLPCN] NIH Chemical Genomics Center [NCGC] MLPCN Grant: R21 NS059500 Assay Provider: David Fidock and Eric Ekland, Columbia University
# Test compounds were diluted in 20 microliters of complete media (RPMI 1640 with 0.5% w/v Albumax (GIBCO), 24 mM sodium bicarbonate (Sigma) and 10 ug/mL gentamycin (Gibco)) in clear 384-well plates (Greiner). All liquid handling was conducted using a Bio Tek Precision 2000 pipetting system. Twenty microliters of infected erythrocytes, 0.2% parasitemia (for 48 hour time points) or 0.1% parasitemia (for 96 hour time points) were added to the compound dilutions (1% hematocrit, final concentration; 40 microliters, total culture volume). The assay plates were incubated for 48 hours, or 96 hours, at 37 masculine C in a humidified chamber (Billups- Rothenberg, Del Mar, CA, USA), gassed with 5%CO2/5%O2/ 90%N2. After two generations (96 hours), 5 microliters of culture were harvested and transferred to a second 384 well plate for fluorescent staining. Samples were stained with 30 microliters of 2 x SYBR Green I (Invitrogen) and 150nM MitoTracker Deep Red (Invitrogen) diluted in 0.9% NaCl, 0.2% dextrose (Baxter) supplemented with 2.5% Fetal Calf Serum (Gibco) (saline/FCS). Mature erythrocytes lack nuclei and mitochondria, therefore only parasitized erythrocytes retain the SYBR Green I and MitoTracker Deep Red. After 30 minutes at 37 masculine C, the stained cells were diluted in an additional 60 microliters of saline/FCS. The samples were harvested directly from the 384 well plate using a Hypercyt High Capacity Flow Platform (Intellicyt) paired with a C6 Flow Cytometer (Accuri). The flow cytometry files were analyzed using FlowJo software (FlowJo).
SMILES,Potency,"parasitemia, lower = inhibition"
O=C(Nc1ccccc1N1CCOCC1)c1cccc(S(=O)(=O)N2CCOCC2)c1,10.6 µM (active),–
c1csc(CNc2ncnc3nc[nH]c23)c1,31.3 µM (active),–
CCCCOc1ccc(N2C(N)=NC(N)=NC23CCCCC3)cc1,4.34 µM (active),–
Cc1ccc(CN2CCC(n3nccc3NC(=O)c3ccccc3C)CC2)o1,12.8 µM (active),–
O=C(CNC(=O)C1CCCCC1)OC(C(=O)c1ccccc1)c1ccccc1 (configuration not stated),–,0.991 (active)
Cc1ccc(S(=O)(=O)Nc2ccc(C(=O)Nc3ccncc3)cc2)cc1,14 µM (active),–
Cc1ccc(-n2c(-c3ccc(Cl)cc3)c[n+]3c2CCC3)cc1,0.0825 µM (active),–
N#Cc1cccc(NC(=O)Cn2c3[n+](c4ccc(C(F)(F)F)cc42)CCCCC3)c1,0.424 µM (active),–
CCOc1ccc(C(=O)Nc2ccc(N3CCN(C)CC3)cc2)cc1,–,0.471 (active)
CC(=O)NC[C@@H]1CN(c2ccc(N3CCOCC3)c(F)c2)C(=O)O1,18 µM (active),–
CO[C@@H]1[C@@H](OC2OC(C)C(OC3CC(C)(O)C(OC(=O)CC(C)C)C(C)O3)C(N(C)C)C2O)[C@@H](CC=O)C[C@@H](C)C(=O)/C=C\C2O[C@H]2C[C@@H](C)OC(=O)C[C@H]1OC(C)=O (some centres not stated),0.0981 µM (active),–
CCOc1ccc(NC(=O)C[n+]2ccc(N(C)C)cc2)cc1,0.121 µM (active),–
COc1ccc2c(ccc[n+]2CC(=O)c2ccccc2)c1,5.18 µM (active),–
COc1ccc(C(=O)N2CCN(S(=O)(=O)c3ccc(C)cc3C)CC2)cc1OC,29.7 µM (active),–
COCCNC(=O)c1cccc(OC2CCN(Cc3cccc(SC)c3)CC2)c1,–,1.86 (inactive)
CN(C)c1ccc(CN(C(=O)c2ccccc2Br)C2CCS(=O)(=O)C2)cc1 (configuration not stated),29.1 µM (active),–
CC(C)C(=O)NCCSc1c[nH]c2ccccc12,5.01 µM (active),–
CC1=Nc2cc(C(=O)N3CCCC3)ccc2Sc2ccc(C)cc21,–,0.0412 (active)
COc1ccc(Nc2nnc(-c3ccc(C)cc3)c3ccccc23)cc1C(=O)N1CCCCC1,25.7 µM (active),–

SMILES,Potency,"parasitemia, lower = inhibition"
COc1ccc2cc3cc(C(=O)Nc4ccc5c(c4)OCO5)oc3nc2c1,24.9 µM (active),–
CCOC(=O)c1ccc2c(c1)n(CC)c(/C=C/N(C)c1ccccc1)[n+]2CC,0.185 µM (active),–
CCCCN(CCCNC(=O)c1ccc(CS(=O)(=O)c2ccc(OC)cc2)o1)Cc1ccccc1,1.66 µM (active),–
CCCc1c(CC)c(=N)c2ccccc2n1C,0.113 µM (active),–
O=C(c1ccc([N+](=O)[O-])cc1)n1nc(-c2ccccc2)nc1NCc1ccc(F)cc1,24.6 µM (active),–
CCC(=O)OC1C(N(C)C)CC(C)O[C@H]1O[C@H]1[C@H](C)[C@@H](O[C@H]2CC(OC)[C@@H](O)C(C)O2)[C@H](C)C(=O)O[C@@H](CC)[C@](C)(O)[C@@H](O)[C@H](C)C(=O)[C@@H](C)C[C@]1(C)O (some centres not stated),4.56 µM (active),–
O=C(CSc1ccc(-c2cccnc2)nn1)Nc1ccccc1C(F)(F)F,6.51 µM (active),–
Clc1ccc(-c2c[n+](Cc3ccc(Cl)cc3Cl)c3n2CCCCC3)cc1,0.244 µM (active),–
Brc1cccc(OCCCCN2CCCCC2)c1,2.79 µM (active),–
COc1ccccc1N1CCN(CCC(=O)Nc2ccc(F)cc2)CC1,8.91 µM (active),–
Cc1c(F)c(N2CCNC(C)C2)cc2c1c(=O)c(C(=O)O)cn2C1CC1 (configuration not stated),0.479 µM (active),–
CCOc1ccc(S(=O)(=O)Nc2cc(S(=O)(=O)N(CC)CC)ccc2N2CCCC2)cc1,13.9 µM (active),–
COc1ccc(CNC(=O)C2CCC(CNS(=O)(=O)c3cccc4cccnc34)CC2)cc1 (configuration not stated),38.9 µM (active),–
COc1ccc(NC(=S)N2CCC(Cc3ccccc3)CC2)cc1OC,–,0.714 (active)
CCCCN(CCCNC(=O)C1CCN(C(=O)c2cc3sccc3n2C)CC1)Cc1ccccc1,0.389 µM (active),–
Cc1sc2nc[nH]c(=O)c2c1-c1ccc(Cl)cc1,9.78 µM (active),–
COc1cccc(CN2CCN(c3nc4nonc4nc3N3CCCCC3)CC2=O)c1,5.78 µM (active),–
CCc1nc(SCC(=O)Nc2ccc(N(C)C)cc2)n[nH]1,15.1 µM (active),–
